Source: PubChem BioAssay AID1159580 (chemical genetic matrix, 2015)
The campaign covered roughly 5,500 compounds. About 2,000 (36%) were called active. About 18% were inconclusive and are not listed. Rule as the data show it: active = normalized growth mostly below about 0.91 (no sharp cut-off); inconclusive = no clear call, values can overlap the other calls; inactive = mostly above about 0.92. The list shows a part of the results.

Experiment: chemical genetic growth profiling, strain panel (AID 1159580);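 also: tested at 20 µM; growth read once vehicle control cultures reached saturation at 30 °C; 1 = growth at the plate median or of vehicle wells; lower values mean less growth of the strain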
Settings: S. cerevisiae deletion strains, growth OD

Measured: normalized growth

COc1cc(N)c(Cl)cc1C(=O)NC1CCN(Cc2ccccc2)CC1
inactive: locus YAL013W, strain DEP1, active compounds read low 0.997 | locus YAL021C, strain ccr4, active compounds read low 1 | locus YAL026C, strain drs2, active compounds read low 1 | locus YAL030W, strain snc1, active compounds read low 1 | locus YBL061C, strain skt5, active compounds read low 0.997 | locus YBR009C, strain hhf1, active compounds read low 0.999 | locus YBR021W, strain FUR4, active compounds read low 1.07 | locus YBR023C, strain chs3, active compounds read low 0.995 | locus YBR171W, strain sec66, active compounds read low 0.999 | locus YBR229C, strain ROT2, active compounds read low 0.988 | locus YBR231C, strain swc5, active compounds read low 1 | locus YBR279W, strain paf1, active compounds read low 0.999 | locus YCL011C, strain gbp2, active compounds read low 0.994 | locus YCL016C, strain dcc1, active compounds read low 1 | locus YCL029C, strain bik1, active compounds read low 0.962 | locus YCL061C, strain MRC1, active compounds read low 0.984 | locus YCL069W, strain vba3, active compounds read low 0.993 | locus YCR088W, strain abp1, active compounds read low 0.993 | locus YDL005C, strain med2, active compounds read low 0.996 | locus YDL035C, strain GPR1, active compounds read low 1 | locus YDL040C, strain nat1, active compounds read low 0.992 | locus YDL074C, strain BRE1, active compounds read low 0.97 | locus YDL101C, strain DUN1, active compounds read low 0.981 | locus YDL134C, strain PPH21, active compounds read low 0.999 | locus YDL185W, strain tfp1, active compounds read low 0.954 | locus YDL192W, strain arf1, active compounds read low 0.992 | locus YDR001C, strain nth1, active compounds read low 0.999 | locus YDR069C, strain doa4, active compounds read low 0.992 | locus YDR101C, strain arx1, active compounds read low 0.982 | locus YDR137W, strain rgp1, active compounds read low 1.01 | locus YDR150W, strain NUM1, active compounds read low 0.987 | locus YDR159W, strain sac3, active compounds read low 1 | locus YDR162C, strain NBP2, active compounds read low 0.996 | locus YDR195W, strain ref2 0.986 | locus YDR297W, strain sur2, active compounds read low 0.994 | locus YDR318W, strain mcm21, active compounds read low 0.981 | locus YDR334W, strain swr1, active compounds read low 0.998 | locus YDR335W, strain msn5, active compounds read low 0.986 | locus YDR388W, active compounds read low 0.993 | locus YDR392W, strain spt3, active compounds read low 0.995 | locus YDR502C, strain sam2, active compounds read low 1.01 | locus YEL003W, strain gim4, active compounds read low 0.999 | locus YEL037C, strain rad23, active compounds read low 0.996 | locus YEL061C, strain CIN8 (second series), active compounds read low 0.998 | locus YEL061C, strain CIN8, active compounds read low 0.995 | locus YER015W, strain faa2, active compounds read low 1 | locus YER016W, strain bim1, active compounds read low 0.994 | locus YER110C, active compounds read low 0.995 | locus YER111C, strain swi4, active compounds read low 0.991 | locus YER155C, strain BEM2 (second series), active compounds read low 0.988 | locus YER155C, strain BEM2, active compounds read low 0.982 | locus YER167W, strain BCK2, active compounds read low 0.996 | locus YFR010W, strain ubp6, active compounds read low 0.999 | locus YGL078C, strain dbp3, active compounds read low 0.996 | locus YGL086W, strain mad1, active compounds read low 1 | locus YGL167C, strain pmr1, active compounds read low 1 | locus YGL173C, strain kem1, active compounds read low 0.998 | locus YGL227W, strain vid30, active compounds read low 0.998 | locus YGL240W, strain doc1, active compounds read low 0.997 | locus YGL248W, strain PDE1, active compounds read low 1 | locus YGL253W, strain hxk2, active compounds read low 0.992 | locus YGR078C, strain PAC10, active compounds read low 0.982 | locus YGR135W, strain pre9, active compounds read low 0.998 | locus YGR229C, strain SMI1, active compounds read low 1.02 | locus YGR252W, strain gcn5, active compounds read low 1.15 | locus YHR013C, strain ard1, active compounds read low 0.996 | locus YHR027C, strain rpn1, active compounds read low 1 | locus YHR030C, strain SLT2, active compounds read low 0.996 | locus YHR079C, strain IRE1 (second series), active compounds read low 0.977 | locus YHR094C, strain hxt1, active compounds read low 0.974 | locus YHR129C, strain ARP1, active compounds read low 0.993 | locus YHR142W, strain chs7, active compounds read low 0.993 | locus YHR200W, strain rpn10, active compounds read low 0.989 | locus YIL066C, strain RNR3, active compounds read low 0.98 | locus YIL073C, strain SPO22, active compounds read low 0.997 | locus YIL125W, strain kgd1, active compounds read low 0.997 | locus YIR030C, strain dcg1, active compounds read low 0.988 | locus YJL092W, strain hpr5, active compounds read low 0.987 | locus YJL095W, strain BCK1 (second series), active compounds read low 0.998 | locus YJL095W, strain BCK1, active compounds read low 0.999 | locus YJL115W, strain asf1, active compounds read low 0.987 | locus YJL129C, strain trk1, active compounds read low 0.992 | locus YJL134W, strain LCB3, active compounds read low 0.998 | locus YJL154C, strain vps35, active compounds read low 1 | locus YJL164C, strain tpk1, active compounds read low 1 | locus YJL166W, strain qcr8, active compounds read low 0.996 | locus YJL168C, strain set2, active compounds read low 0.99 | locus YJL187C, strain SWE1 (second series), active compounds read low 0.966 | locus YJL187C, strain SWE1, active compounds read low 0.99
